Results as given in PubChem BioAssay (NCI).
Compounds without any hit were thinned out: in the full panel of roughly 79,000, 15% have a hit. A number with no mark means an inactive call. Calls of active or inactive are those of the source. Rule as the data show it: active = growth inhibition above about 70%; inactive = the rest.

Test: NCI Yeast Anticancer Drug Screen. Data for the CLN2oe strain (AID 163);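 also: 0% = growth of vehicle-only control cultures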
Settings: S. cerevisiae CLN2oe strain, at 33.0 µM, stronger effect = higher value
Outline: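 Here, growth inhibition in a cell-cycle-altered yeast strain after compound exposure was quantified against vehicle control growth.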
Work on `C#CCN(Cc1ccc2nc(N)[nH]c(=O)c2c1)c1ccc(C(=O)NC(CCC(=O)O)C(=O)O)cc1` (centres undefined) yielded a growth inhibition of 1%. With `O=C(O)CNC(=S)Nc1ccccc1` the growth inhibition was 52%. With `N/C(=N/N=C/c1cc(Br)cc(Br)c1O)NO` the growth inhibition was 95% (active). Compound `CC1=C(C(=O)NCc2ccccc2)C(c2ccccc2)C(C(=O)NCc2ccccc2)=C(C)N1` has a growth inhibition of 4%. In the case of `COc1cc2ccnc(-c3c4ccccc4c(N)c4c(OC)c(OC)ccc34)c2cc1OC`, the growth inhibition is reported as 17%. In the case of `CCOC(=O)C1=C(C)NC(C)=C(C(=O)OCCNC(=O)c2ccc(N=[N+]=[N-])cc2)C1c1ccccc1C(F)(F)F` (centres undefined), the growth inhibition is reported as 25%. In the case of `Cc1c(C)c(C)c(CSC(=N)N)c(C)c1C`, the growth inhibition is reported as 59%. `O=C(CSC(=S)N1CCCCC1)Nc1nc2c(s1)CCCC2` gave a growth inhibition of 0%. `CC(=O)OC1CC2C(C)(C)C(=O)C=C[C@]2(C)C2CCC3(C)C(=CCC3[C@H](CO)C[C@H](O)C(=O)C(C)(C)O)[C@]12C` (some centres undefined) showed a growth inhibition of 0%. Work on `CCCCCCOC(=O)NCCOC(=O)Nc1ccccc1` yielded a growth inhibition of 3%. With `C[C](C)(C)[Ge]([O][Ge]([c]1ccccc1)[c]1ccccc1)([O][Ge]([c]1ccccc1)[c]1ccccc1)[C](C)(C)C` the growth inhibition was 74% (active). Compound `CCc1c(Cl)c(C)cc(O)c1Cl` has a growth inhibition of 6%. With `Cc1c2cccc(Sc3ccccc3)c2c2c3c(cccc13)[S+](c1ccccc1)C2` (centres undefined) the growth inhibition was 92% (active). Compound `COc1cc2cc3c4cc(OC)c(OC)cc4cc[n+]3c(C)c2cc1OC` has a growth inhibition of -39%. Compound `O=C1CSC(c2cccc(Cl)c2)N1c1ccc(-c2ccc(-n3c(-c4ccccc4)nc4ccccc4c3=O)cc2)cc1` (centres undefined) has a growth inhibition of 15%. `CCOC(=O)C(C(=O)OCC)=P(c1ccccc1)(c1ccccc1)c1ccccc1` gave a growth inhibition of -2%. For `Cc1nc2c(Br)cc(Br)cc2c(=O)n1-c1ccccc1NC1OCC(O)C(O)C1O` (centres undefined), the growth inhibition was 72% (active).

Same assay, conditions: S. cerevisiae CLN2oe strain, at 100.0 µM, stronger effect = higher value
Compound `C#CCN(Cc1ccc2nc(N)[nH]c(=O)c2c1)c1ccc(C(=O)NC(CCC(=O)O)C(=O)O)cc1` (centres undefined) has a growth inhibition of 28%. With `O=C(O)CNC(=S)Nc1ccccc1` the growth inhibition was 86% (active). For `N/C(=N/N=C/c1cc(Br)cc(Br)c1O)NO`, the growth inhibition was 98% (active). In the case of `CC1=C(C(=O)NCc2ccccc2)C(c2ccccc2)C(C(=O)NCc2ccccc2)=C(C)N1`, the growth inhibition is reported as 63%. With `COc1cc2ccnc(-c3c4ccccc4c(N)c4c(OC)c(OC)ccc34)c2cc1OC` the growth inhibition was 37%. Work on `CCOC(=O)C1=C(C)NC(C)=C(C(=O)OCCNC(=O)c2ccc(N=[N+]=[N-])cc2)C1c1ccccc1C(F)(F)F` (centres undefined) yielded a growth inhibition of 53%. For `Cc1c(C)c(C)c(CSC(=N)N)c(C)c1C`, the growth inhibition was 99% (active). `O=C(CSC(=S)N1CCCCC1)Nc1nc2c(s1)CCCC2` gave a growth inhibition of 61%. In the case of `CC(=O)OC1CC2C(C)(C)C(=O)C=C[C@]2(C)C2CCC3(C)C(=CCC3[C@H](CO)C[C@H](O)C(=O)C(C)(C)O)[C@]12C` (some centres undefined), the growth inhibition is reported as 82% (active). Work on `CCCCCCOC(=O)NCCOC(=O)Nc1ccccc1` yielded a growth inhibition of -2%. For `C[C](C)(C)[Ge]([O][Ge]([c]1ccccc1)[c]1ccccc1)([O][Ge]([c]1ccccc1)[c]1ccccc1)[C](C)(C)C`, the growth inhibition was 81% (active). For `CCc1c(Cl)c(C)cc(O)c1Cl`, the growth inhibition was 75% (active). For `Cc1c2cccc(Sc3ccccc3)c2c2c3c(cccc13)[S+](c1ccccc1)C2` (centres undefined), the growth inhibition was 84% (active). Work on `COc1cc2cc3c4cc(OC)c(OC)cc4cc[n+]3c(C)c2cc1OC` yielded a growth inhibition of -5%. With `O=C1CSC(c2cccc(Cl)c2)N1c1ccc(-c2ccc(-n3c(-c4ccccc4)nc4ccccc4c3=O)cc2)cc1` (centres undefined) the growth inhibition was 11%. For `CCOC(=O)C(C(=O)OCC)=P(c1ccccc1)(c1ccccc1)c1ccccc1`, the growth inhibition was 84% (active). In the case of `Cc1nc2c(Br)cc(Br)cc2c(=O)n1-c1ccccc1NC1OCC(O)C(O)C1O` (centres undefined), the growth inhibition is reported as 97% (active).
